The source made the active and inactive calls. How the source made its calls: active means hit-call score of the fitted dose curve at least 0.9, where 1 is the maximum; inactive means score below 0.9.

A word on the AC50: it is the concentration giving half of the maximal activity seen.

The first test is described as follows: ATG_ERE_CIS: Attagene CIS-FACTORIAL HepG2 Assay for Estrogen Response Element (ERE) (AID 2282940). The settings on record: HepG2 ERE cis-reporter, Attagene RNA transcript; actives raise or lower the signal. Summed up:
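HepG2 cells transiently transfected with cis-promoter-driven multiplexed reporter transcription units report endogenous TF activity. After 24 h compound exposure, reporter mRNA is quantified by RT-PCR with capillary electrophoresis fluorescence; bidirectional fitting versus DMSO baseline.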
Regarding `CC(=O)C(C)=CC1C(C)=CCCC1(C)C` (stereo unspecified), the half-maximal activity concentration (AC50) was 33.4 µM (active).
With `CCCCCCC(=O)OCC`, the AC50 was 34.7 µM (active).
`CCCCN(CCCC)CCCC`: the outcome was inactive.
On to `CCOC(=O)CCC(=O)OCC`, for which the result was inactive.
Regarding `CC(=O)OC/C=C(\C)CCC=C(C)C`, the result was inactive.
With `CC(C)c1ccc(C(=O)N=C(N)N)cc1S(C)(=O)=O`, the concentration at half-maximal activity (AC50) is 71.7 µM (active).
Take `Cc1ccc(Cl)cc1`: the molecule was classed as inactive.
With `COc1cccc2c1C(=O)c1c(O)c3c(c(O)c1C2=O)C[C@@](O)(C(=O)CO)C[C@@H]3O[C@H]1C[C@H](N)[C@H](O)[C@H](C)O1`, the molecule was classed as inactive.
Consider `Oc1ccc2ccccc2c1N=Nc1ccccc1`, for which the AC50 is 4.52 µM (active).
For the molecule `NS(=O)(=O)c1cc2c(cc1Cl)NCNS2(=O)=O`, the molecule was called inactive.
Same read-out and setting: for `COc1ccc2c(c1)c(CC(=O)O)c(C)n2C(=O)c1ccc(Cl)cc1` the value was “inactive”; for `CCOC(=O)C(C)(C)Oc1ccc(Cl)cc1`, “inactive”.
`CCCCOC(=O)CCCCCCCCC(=O)OCCCC`: the outcome was inactive.
Turning to `O=C(O)CCCCC(=O)O`, the result was inactive.
Still for that read-out and setting: in the case of `CCCCCCCCCCCC(=O)OC` it was “inactive”; in that of `O=C(N[C@@H](Cc1ccccc1)[C@@H](O)C(=O)N1C[C@@H](O)[C@@H](O)C1)c1cc2cc(Cl)ccc2[nH]1`, “inactive”.

The nature of another test: ATG_Ets_CIS: Attagene CIS-FACTORIAL HepG2 Assay for human Erythroblast Transformation Specific (ETS) (AID 2282941). The settings on record: HepG2 ETS cis-reporter transcription, actives raise or lower the signal. Summed up:
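Multiplexed reporter transcript profiling: HepG2, 24 h treatment, total RNA to cDNA, PCR, 6-FAM labelling, HpaI cut, capillary electrophoresis. Gain- or loss-of-signal fitted against DMSO.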
As to `Nc1ccc2c(c1)C(=O)c1ccccc1C2=O`, the molecule was called inactive.
Turning to `CC(=O)C(C)=CC1C(C)=CCCC1(C)C` (stereo unspecified), the call was inactive.
Still for that read-out and setting: for `CCCCCCC(=O)OCC` the value was “inactive”.
On the same count and under the same terms, for `CCCCN(CCCC)CCCC` the value was “inactive”; for `Cc1nc(C)nc(N2C[C@@H](C)N(c3ccnc([C@@H](C)O)n3)[C@@H](C)C2)n1`, “inactive”.
As to `CC(=O)OCCOCCOCCOC(C)=O`, the call was inactive.
On to `CCOC(=O)CCC(=O)OCC`, for which the molecule was called inactive.
`CC(=O)Oc1ccccc1C(=O)O`: the outcome was inactive.
`CC(=O)OC/C=C(\C)CCC=C(C)C`: the outcome was inactive.
In the case of `CC(C)c1ccc(C(=O)N=C(N)N)cc1S(C)(=O)=O`, the molecule was classed as inactive.
Same read-out and setting: in the case of `Cc1ccc(Cl)cc1` it was “inactive”; in that of `C[Si]1(C)O[Si](C)(C)O[Si](C)(C)O[Si](C)(C)O1`, “inactive”.
Take `C=CCc1ccc(O)c(OC)c1`: the outcome was inactive.
In the case of `COc1cccc2c1C(=O)c1c(O)c3c(c(O)c1C2=O)C[C@@](O)(C(=O)CO)C[C@@H]3O[C@H]1C[C@H](N)[C@H](O)[C@H](C)O1`, the outcome was inactive.
With `Cc1cccc(C)c1O`, the call was inactive.
`CCCCCC(=O)O`: the molecule was called inactive.
Regarding `Oc1ccc2ccccc2c1N=Nc1ccccc1`, the outcome was inactive.
Turning to `NS(=O)(=O)c1cc2c(cc1Cl)NCNS2(=O)=O`, the molecule was called inactive.
With `Cc1ccccc1Cl`, the call was inactive.
Turning to `COc1ccc2c(c1)c(CC(=O)O)c(C)n2C(=O)c1ccc(Cl)cc1`, the call was inactive.
Still for that read-out and setting: for `Cc1cccc(Nc2cc(Cl)nc(SCC(=O)O)n2)c1C` the value was “inactive”.
Consider `CCOC(=O)C(C)(C)Oc1ccc(Cl)cc1`, for which the call was inactive.
The same measure, in the same setting: for `CCCCOC(=O)CCCCCCCCC(=O)OCCCC` the value was “inactive”.
Turning to `CCc1c(C(=O)NN2CCCCC2)nn(-c2ccc(Cl)cc2Cl)c1-c1ccc(Br)cc1`, the molecule was classed as inactive.
For the molecule `Oc1ccc2c(c1)OC[C@@H](N1CCC(O)(c3ccc(F)cc3)CC1)[C@H]2O`, the molecule was called inactive.
Still for that read-out and setting: for `O=C(O)CCCCC(=O)O` the value was “inactive”.
As for `CCCCCCCCCCCCCCCCCC(=O)O`, the molecule was classed as inactive.
For `CCCCCCCCCCCC(=O)OC`, the molecule was called inactive.
On to `O=C(N[C@@H](Cc1ccccc1)[C@@H](O)C(=O)N1C[C@@H](O)[C@@H](O)C1)c1cc2cc(Cl)ccc2[nH]1`, for which the molecule was called inactive.
In the case of `CCCCCCCC=O`, the result was inactive.

These data come from PubChem BioAssay (EPA / NIEHS).
